Each structure is given as a SMILES string. Records with an inconclusive call do not appear. The source made the active and inactive calls. Calls follow the shape of the dose curve; as a rule, active = well fitted cell-killing curve with a large enough effect in the repeat runs; inconclusive = weak or mixed curves, or effect the other way; inactive = flat fitted curve, though single readings scatter.
% is scaled to controls: 0 for no effect and ±100 for the full control effect; potency is read from the fitted curve at half-maximal effect.

This assay in a line: cAMP Responsive Elements (CRE) small molecule antagonists, cell-based qHTS assay: qHTS cell viability counter screen (AID 2060913). Also: nearly all actives have a fitted effect of over 40% in size. To be noted: CRE-bla HEK293T viability, CellTiter-Glo luminescence, 5 h; series mostly up to 92.4 µM; viability change, negative = cytotoxic: at the top concentration. In short, it runs like this: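 HEK293T CRE-bla, 2,000 cells/well, 18 h preincubation; cpd in DMSO + NKH477 0.25 uM final, 3 h 37 C/5% CO2; LiveBLAzer 2 h RT, then CellTiter-Glo 30 min RT, luminescence.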
(In general: Quantitative high-throughput screening tests each substance at several concentrations.)
Regarding `C=C1C(CCl)(CCl)C2(Cl)C(Cl)C(Cl)C1(Cl)C2(Cl)Cl` (stereo not drawn), the Potency is 60.4 µM (active). Take `C=Cc1ccc(S(=O)(=O)O)cc1`: the “viability change, negative = cytotoxic” value was -12.6% (inactive). Still for that read-out and setting: the value for `NC(=O)N(O)[C@@H]1COc2cc(OCc3ccccc3)ccc21` was 2.49% (inactive); that for `O=C(OCCOCCO)c1ccccc1Nc1cccc(C(F)(F)F)c1` was 1.67% [at 42.5 µM] (inactive); that for `C=CC(=O)OCCOc1ccccc1` was 16% (inactive). For `Cc1ccc2ccc3cccc4ccc1c2c34`, the “viability change, negative = cytotoxic” value is -24.3% (inactive). Still for that read-out and setting: next, `CCC(C)c1ccccc1` (stereo not drawn): 5.44% (inactive); `O=C(O)C1CCC(C(=O)O)CC1` (stereo not drawn): -1.92% (inactive); `CCCCCCCC(=O)N(C)C`: 4% (inactive). Consider `CN(C/C=C/c1ccccc1)Cc1cccc2ccccc12`, for which the Potency was 29.8 µM (active).

With `C=CCCCCCCCCOC(C)=O`, the “viability change, negative = cytotoxic” value was -2.8% (inactive). Same read-out and setting: the value for `CNS(=O)(=O)c1cc(C(=O)N2CCC(CCN3C4CCC3CC(n3c(C)nc5ccccc53)C4)(c3cccc(F)c3)CC2)c(Cl)cc1F` (stereo not drawn) was -14.6% (inactive). The same measure, in the same setting: next, `CCCCCCCC/C=C/CCCOC(C)=O`: 3.93% (inactive). Turning to `Cc1ccc(N(C)C)cc1`, the Potency entry is “inactive”. For the compound `CCC1NC(=O)c2cc(S(N)(=O)=O)c(Cl)cc2N1` (stereo not drawn), the “viability change, negative = cytotoxic” value is 0.808% [at 42.5 µM] (inactive). On the same count and under the same terms, next, `C/C(=C(/OCCOc1ccc(Cl)cc1)c1ccc(Cl)cc1Cl)n1ccnc1`: -9.46% [at 42.5 µM] (inactive). Still for that read-out and setting: the value for `COC[C@H](c1ccc(C(F)(F)F)cc1)N1CCN(C2(C)CCN(C(=O)c3c(C)ncnc3C)CC2)C[C@H]1C` was -0.315% [at 42.5 µM] (inactive). Consider `CC(=O)Oc1ccccc1C(=O)Nc1ncc([N+](=O)[O-])s1`, for which the Potency was 7.5 µM (active).

Source of the values: PubChem BioAssay (Tox21).
